# Key:
# Details in all cases: concentration: 1 μM, replicates: in singlicate; n = 1
# CDK8 = tested on: CDK8
# CDK9 = tested on: CDK9
# CDKL1 = tested on: CDKL1
# CDKL2 = tested on: CDKL2
# CDKL3 = tested on: CDKL3
# CDKL5 = tested on: CDKL5
# CHEK1 = tested on: CHEK1
# CHEK2 = tested on: CHEK2
# CIT = tested on: CIT
# CLK1 = tested on: CLK1
# CLK2 = tested on: CLK2
# CLK3 = tested on: CLK3
# CLK4 = tested on: CLK4
# CSF1R-autoinhibited = tested on: CSF1R-autoinhibited
# CSF1R = tested on: CSF1R
# CSK = tested on: CSK
# CSNK1A1L = tested on: CSNK1A1L
# CSNK1A1 = tested on: CSNK1A1
# CSNK1D = tested on: CSNK1D
# CSNK1E = tested on: CSNK1E
# 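Note: KINOMEscan kinase panel screen.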
Compound,%Inh (CDK8) [%],%Inh (CDK9) [%],%Inh (CDKL1) [%],%Inh (CDKL2) [%],%Inh (CDKL3) [%],%Inh (CDKL5) [%],%Inh (CHEK1) [%],%Inh (CHEK2) [%],%Inh (CIT) [%],%Inh (CLK1) [%],%Inh (CLK2) [%],%Inh (CLK3) [%],%Inh (CLK4) [%],%Inh (CSF1R-autoinhibited) [%],%Inh (CSF1R) [%],%Inh (CSK) [%],%Inh (CSNK1A1L) [%],%Inh (CSNK1A1) [%],%Inh (CSNK1D) [%],%Inh (CSNK1E) [%]
O=C(Nc1cccc(-c2nn3ncccc3c2-c2ccnc(Nc3ccccc3)n2)c1)c1c(F)cccc1F [GSK198271],0,4,3,30,0,6,5,0,29,27,0,25,8,17,99.7,97.5,2,0,20,85
Cc1ccc(C)c(NC(=O)NC2CCN(c3ccnc(Nc4ccc(F)cc4)n3)C2)c1 (centres unmarked) [GSK1379720],21,0,1,35,0,0,0,0,0,23,0,0,0,25,0,0,0,0,6,11
COc1cccc(C(=O)Nc2cccc(Oc3ccc4nc(NC(=O)C5CC5)cn4n3)c2)c1,38,0,58,26,7,0,15,0,96.5,30,16,5,0,94.2,100,17,17,29,1,19
Cc1ccc(C(=O)Nc2ccc(Nc3ccnc4cc(-c5nccs5)ccc34)cc2O)cc1.Cl [GW494702],23,0,0,28,2,0,4,33,36,1,0,0,0,44,20,30,14,0,97.1,8
CC(=O)Nc1nc2cnc(Nc3cc(NC(=O)c4cccc(C5(C#N)CC5)c4Cl)ccc3C)nc2s1,21,0,5,36,24,0,0,4,62,0,0,0,10,15,99.4,41,23,0,0,0
CN(c1ccc(NC(=O)Nc2cc(C(F)(F)F)ccc2F)cc1)c1ccnc(Nc2ccc(S(N)(=O)=O)cc2)n1 [GW809893],98.9,93.5,80,99.9,99.4,26,0,20,57,47,13,0,16,0,25,9,9,15,0,1
CNC(=O)c1ccccc1Nc1nc(Nc2ccc(N3CCOCC3)cc2)ncc1Cl.Cl [GSK1576028],1,27,36,35,0,0,65,91.3,26,99.5,97.1,90,98.8,89,97.5,85,68,30,36,13
Cc1occc1-c1ncc(OC[C@@H](N)Cc2c[nH]c3ccccc23)cc1-c1ccc2[nH]nc(C)c2c1.O=C(O)C(F)(F)F [GSK682037],25,22,11,43,0,0,0,0,99.1,32,63,25,9,0,1,0,97.3,97,97.8,99.9
COc1cc(Nc2nccc(N3CCC(NC(=O)Nc4cccc(C(C)=O)c4)C3)n2)cc(OC)c1OC (centres unmarked) [GSK1379753],27,0,17,46,0,0,0,0,11,16,0,11,0,0,31,0,0,0,3,18
Fc1ccc(-c2ncn(C3CCNCC3)c2-c2ccnc(Oc3ccc(-c4ccccc4)cc3)n2)cc1 [SB-245391],92.8,12,28,0,32,0,0,0,98.9,21,11,32,0,8,12,14,71,93.9,96.2,99.5

# Source: article PMC5540273 (PLoS ONE, 2017)
